# Measured values reported in PMC7826789 (International Journal of Molecular Sciences, 2021).
structure (smiles),measurement,setting,value
CCCS(=O)(=O)Nc1ccc(F)c(-n2cc(-c3cncc(OC)c3)nn2)c1F [BI00865461],Kinases covered,ZAK,ZAK
CNS(=O)(=O)c1ccc(N(C)C)c(Nc2ncnc3cc(OC)c(OC)cc23)c1 [GSK114],Kinases covered,ZAK,ZAK
NC(=O)c1cccnc1COc1cc(-c2ccc(N3CCOCC3)nc2)cc2ncccc12 [BI01125081],Kinases covered,ZAP70,ZAP70
O=C1Nc2ccc(I)cc2C1=Cc1cc(Br)c(O)c(Br)c1 [GW305074X],Kinases covered,cRAF,cRAF
CCn1c(-c2nonc2N)nc2cncc(CNC3CCNCC3)c21 [SB-747651A],Kinases covered,p70S6K,p70S6K
